# About 83,000 compounds went through this panel and 20% of them were active in at least one assay; those are over-represented in the sample as a whole.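 Percent growth is the endpoint: 0 to 100 indicates growth inhibition (40 means 60% inhibition), 0 means no net growth, and negative values indicate cell death.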 Values without a mark were called inactive. The source made the active and inactive calls. How the source made its calls: active means growth percent below 10; inactive means the rest.
# Columns and labels:
# Test in all cases: NCI-60 one-dose screen, 48 h (100 = growth as untreated, 0 = no growth, -100 = all killed)
# Details in all cases: 10 µM unless noted
# NCI-H23 lung = tested on: NCI-H23 lung
# NCI-H226 lung = tested on: NCI-H226 lung
# NCI-H322M lung = tested on: NCI-H322M lung
# HOP-62 NSCLC = tested on: HOP-62 NSCLC
# NCI-H460 lung = tested on: NCI-H460 lung
# NCI-H522 lung = tested on: NCI-H522 lung
# A549/ATCC NSCLC = tested on: A549/ATCC NSCLC
# 786-0 renal = tested on: 786-0 renal
# COLO 205 colon = tested on: COLO 205 colon
# DU-145 prostate = tested on: DU-145 prostate
# K-562 leukemia = tested on: K-562 leukemia
# MALME-3M melanoma = tested on: MALME-3M melanoma
# MDA-MB-231 breast = tested on: MDA-MB-231 breast
# RXF 393 renal = tested on: RXF 393 renal
# SF-268 CNS = tested on: SF-268 CNS
# SF-295 CNS = tested on: SF-295 CNS
# SF-539 CNS = tested on: SF-539 CNS
# M14 melanoma = tested on: M14 melanoma
# UACC-257 melanoma = tested on: UACC-257 melanoma
Compound,growth (NCI-H23 lung),growth (NCI-H226 lung),growth (NCI-H322M lung),growth (HOP-62 NSCLC),growth (NCI-H460 lung),growth (NCI-H522 lung),growth (A549/ATCC NSCLC),growth (786-0 renal),growth (COLO 205 colon),growth (DU-145 prostate),growth (K-562 leukemia),growth (MALME-3M melanoma),growth (MDA-MB-231 breast),growth (RXF 393 renal),growth (SF-268 CNS),growth (SF-295 CNS),growth (SF-539 CNS),growth (M14 melanoma),growth (UACC-257 melanoma)
Cn1c(=O)c2c(nc(Br)n2CC(=O)Nc2ccc(F)cc2)n(C)c1=O,95.8%,103%,111%,96.9%,109%,81.3%,92.5%,95.3%,104%,109%,104%,103%,90.1%,108%,108%,108%,100%,99.7%,
COC(=O)[C@]12CC[C@@H](C(/C=C/c3cccnc3)=N/O)[C@@H]1[C@H]1CC[C@@H]3[C@@]4(C)CC(=C/c5cccnc5)/C(=N/O)C(C)(C)[C@@H]4CC[C@@]3(C)[C@]1(C)CC2,43.1%,13.7%,76.5%,60%,36.8%,43.3%,44.6%,67.8%,18%,55.6%,24.9%,39.2%,45.5%,67.1%,56.7%,30.6%,72.3%,19.3%,59.1%
C=C(C)[C@@H]1CC[C@]2(C=O)CC[C@]3(C)[C@H](CC[C@@H]4[C@@]5(C)C/C(=C/c6cccnc6)C(=O)C(C)(C)[C@@H]5CC[C@]43C)[C@@H]12,75.6%,91.3%,100%,119%,85.7%,72%,57.1%,101%,95.5%,92.1%,32.3%,88.1%,93.8%,83.2%,85.8%,86.9%,96.5%,78.5%,84.5%
CCCCN1CCCCn2c1nc1c2c(=O)n(C)c(=O)n1C,108%,104%,110%,103%,101%,,89%,100%,114%,105%,91.2%,116%,103%,108%,105%,106%,116%,106%,97%
C=C(C)[C@@H]1CC[C@]2(C(=O)N3CCCNCC3)CC[C@]3(C)[C@H](CC[C@@H]4[C@@]5(C)CCC(=O)C(C)(C)[C@@H]5CC[C@]43C)[C@@H]12,98.4%,90.7%,102%,92.9%,97.7%,101%,86.2%,94.9%,101%,93.6%,78.4%,99.3%,88.7%,81.9%,84.9%,104%,99.9%,100%,98.4%
CC(C)(C)CC(C)(C)c1ccc(OCCOCC[N+](C)(C)CC(=O)[O-])cc1,108%,105%,111%,106%,110%,103%,101%,106%,105%,114%,105%,102%,112%,134%,109%,,104%,104%,100%
CCOC(=O)C/C(=C\c1ccccc1)C(C)=O,104%,98.7%,114%,73.4%,112%,76.7%,67.4%,101%,102%,109%,87.6%,105%,-43.5% (active),115%,102%,98.5%,105%,91.9%,82.8%
CCCC1CCCCN1C(=O)OCC(C)C (centres undefined),152%,105%,104%,118%,107%,99.4%,104%,106%,99.7%,104%,103%,107%,109%,119%,96.1%,94.5%,100%,109%,110%
CCCCC/C(=C\c1ccccc1)C1OC(C)C(C)O1 (centres undefined),90.2%,83.4%,112%,93.5%,107%,68.5%,68.5%,91.2%,106%,103%,91.3%,104%,99.7%,102%,95.3%,104%,99.7%,87.8%,70.1%
Nc1c2c(nc3ccc(Cl)cc13)CC(c1ccc(O)cc1)CC2=O (centres undefined),61.2%,90.5%,56.2%,56.4%,23.2%,,59.5%,57.5%,123%,72.9%,18.5%,52.6%,68.5%,74.2%,65.3%,36.2%,50.8%,21.8%,78.2%
COc1ccc(OCC(CO)N2CCN(c3ccccc3)CC2)cc1 (centres undefined),103%,106%,115%,118%,116%,99.4%,100%,101%,96.3%,111%,126%,82.7%,97%,119%,95.8%,101%,98.5%,99.8%,96.1%
CC1(C)CC[C@]2(C(=O)NCCNCCN)CC[C@]3(C)C(=CC[C@@H]4[C@@]5(C)CCC(=O)C(C)(C)[C@@H]5CC[C@]43C)[C@@H]2C1,93.3%,78.1%,81.1%,70.4%,-55.8% (active),27.2%,32.6%,78.3%,-66.6% (active),32.5%,-47.9% (active),-65% (active),6.83% (active),50.1%,72.7%,96.7%,76.5%,-63.4% (active),92.8%
Cc1nnc2nc(N)[nH]n2c1=O,103%,111%,105%,109%,113%,92.8%,99%,98.8%,121%,104%,101%,93.9%,129%,117%,103%,,114%,99.2%,98.5%
Cc1cccc(C)c1NCc1nc(-c2ccccc2)n[nH]1,97.9%,112%,95.4%,100%,107%,94.5%,101%,95.6%,106%,106%,100%,98.6%,103%,121%,101%,98.1%,93.2%,97.9%,100%
Oc1ccc(CCC2CCCC(CCc3ccc(OCCF)cc3)N2)cc1 (centres undefined),87.3%,99.3%,106%,95.6%,102%,95.3%,91%,95.9%,97.2%,109%,66%,117%,88.9%,84.7%,99.1%,96.4%,104%,90.4%,
